# PubChem BioAssay (NCATS)
# Records with an inconclusive call do not appear. A call without a number means that no potency is given here. The source made the active and inactive calls. Unless noted, calls follow the shape of the full dose curve.
# Columns and labels:
# [1] = target: Glucocorticoid receptor (Homo sapiens) (UniProt P04150); assay: qHTS assay for small molecule agonists of glucocorticoid receptor signaling (AID 588532; active = well fitted curve in the direction sought with a large enough effect in the signal ratio, with a control signal flat; the % refers to the signal ratio); details: HeLa MMTV-bla, beta-lactamase ratio, agonist, 18 h; activation: stronger effect = higher value, percent of dexamethasone control, DMSO zero
# Outline: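 MMTV-bla HeLa, beta-lactamase reporter; medium with 1% charcoal/dextran-stripped FBS; cpds up to 92 uM, 18 h, 37 C; CCF4 readout 460/530 nm; Hill fit → EC50, efficacy vs 0.1 uM dexamethasone = 100%.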
# [2] = target: Peroxisome proliferator-activated receptor delta (Homo sapiens) (UniProt Q03181); assay: qHTS assay for small molecule agonists of peroxisome proliferator-activated receptor delta signaling (AID 588534)
# Outline: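 Agonist-mode beta-lactamase reporter readout (CCF4 dye, 2 h at RT) after 18 h at 37 °C exposure to a titration; Hill-equation fitting gave EC50 and maximal response.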
# [3] = target: Vitamin D3 receptor (Homo sapiens) (UniProt P11473); assay: qHTS assay for small molecule antagonists of vitamin D receptor signaling (AID 588541);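 also: receptor activated by calcitriol during compound treatment; series mostly up to about 77 µM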
# Outline: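 VDR-UAS-bla HEK293T cells (2000/well, 2% charcoal-stripped FBS) were treated with titrated compounds plus 1-alpha,25-dihydroxyvitamin D3 (50 nM or 3 nM final) for 16 h at 37 C. CCF4 beta-lactamase fluorescence was read; Hill fits gave IC50.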
# [4] = target: Vitamin D3 receptor (Homo sapiens) (UniProt P11473); assay: qHTS assay for small molecule agonists of vitamin D receptor signaling (AID 588543)
# Outline: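 Agonist-mode beta-lactamase reporter: HEK293T VDR-UAS-bla cells in charcoal-stripped 2% FBS, compound series 16 h 37 C, CCF4 2 h RT. EC50 from Hill fit, scaled against DMSO and 50 nM calcitriol control.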
# [5] = qHTS assay for small molecule agonists of retinoid X receptor alpha signaling (AID 588544); details: HEK293T RXRa-UAS-bla, beta-lactamase reporter, 18 h; 530 nm emission
# [6] = target: Retinoic acid receptor RXR-alpha (Homo sapiens) (UniProt P19793); assay: as above
# [7] = target: Thyroid hormone receptor beta (Homo sapiens) (UniProt P10828); assay: qHTS assay for small molecule agonists of thyroid hormone receptor beta signaling (AID 588545)
# Outline: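 Cells (2500/well) were seeded, incubated 4 hrs at 37 C, dosed with a compound series, incubated 18 hrs, loaded with CCF4 dye for 2 hrs at RT, then read for fluorescence. Data were scaled between DMSO (0%) and 10 nM T3 (100%).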
# [8] = qHTS assay for small molecule antagonists of retinoid X receptor alpha signaling (AID 588546; active = well fitted inhibition curve with a large enough effect in the signal ratio, with a control signal flat, not every such curve was filed as active; the % refers to the signal ratio;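 also: cells stimulated with 9-cis-retinoic acid as agonist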); details: HEK293T RXRa-UAS-bla, beta-lactamase ratio, antagonist mode; measured here: W530 green channel, cytotoxicity proxy
# Outline: (§1)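 Beta-lactamase reporter inhibition, read as CCF4 fluorescence ratio (ex 405, em 460/530 nm) after 2 h at RT. HEK293T UAS-bla cells, 2500/well, were stimulated with 9-cis-RA at 500 or 100 nM final alongside test compound for 18 h at 37 C.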
# [9] = target: Retinoic acid receptor RXR-alpha (Homo sapiens) (UniProt P19793); assay: as above; details: HEK293T RXRa-UAS-bla, beta-lactamase ratio, antagonist mode
# Outline: as §1
# [10] = target: Thyroid hormone receptor beta (Homo sapiens) (UniProt P10828); assay: qHTS assay for small molecule antagonists of thyroid hormone receptor beta signaling (AID 588547; active = well fitted inhibition curve with a large enough effect in the signal ratio, with a control signal flat, not every such curve was filed as active; the % refers to the signal ratio;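 also: cells stimulated with 0.4 nM T3 agonist during compound exposure; series mostly up to about 77 µM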); details: TR-UAS-bla HEK293, beta-lactamase ratio, antagonist mode, 18 h
# Outline: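 TR-UAS-bla GripTite HEK293 cells in 2% charcoal/dextran FBS medium were preincubated 4 h at 37 C, given compound (0.59 nM to 92 uM) plus 0.4 nM T3 (final) for 18 h, then CCF4 for 2 h at RT; Hill fit gave IC50.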
# [11] = qHTS assay for small molecule activators of the p53 signaling pathway (AID 651743; active = well fitted activation curve with a large enough effect in the signal ratio, not every such curve was filed as active; the % refers to the signal ratio; also: series mostly up to about 92 µM); details: HCT-116 p53RE-bla, beta-lactamase FRET ratio, 16 h; activation: stronger effect = higher value
# Outline: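 Agonist-mode quantitative HTS in HCT-116 cells carrying a p53-response-element beta-lactamase reporter; 16 h compound treatment at 37 C, then FRET substrate loading for 2 h at room temperature and fluorescence read.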
# [12] = qHTS assay for small molecule activators of the nuclear factor-kappa B (NF-kB) signaling pathway (AID 651749; active = well fitted activation curve with a large enough effect in the signal ratio; the % refers to the signal ratio; also: series mostly up to about 77 µM); details: NF-kB-bla ME-180 cells, beta-lactamase FRET ratio, 16 h; activation: stronger effect = higher value
# Outline: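 Human ME-180 cervical cells with an NF-kB-bla construct; compounds added via 23 nL pin transfer, DMSO as vehicle; incubation 16 hr. Reporter activity measured by FRET disruption.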
# [13] = qHTS assay for environmental chemicals that activate the Aryl hydrocarbon Receptor (AhR) signaling pathway (AID 651777; active = well fitted curve in the direction sought with a large enough effect; an effect the other way counts as inactive or inconclusive; also: nearly all actives have a fitted effect of over 15% in size); details: 1A2-DRE human hepatoma cells, luciferase, 24 h; activation: stronger effect = higher value
# Outline: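 Quantitative HTS in stably transfected human liver-derived cells whose luciferase gene sits downstream of the CYP1A2 promoter and dioxin response element. After 24 hr exposure at 37 C, One-Glo luminescence was measured.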
# [14] = target: Peroxisome proliferator-activated receptor alpha (Homo sapiens) (UniProt Q07869); assay: qHTS assay for small molecule agonists of the peroxisome proliferator-activated receptor alpha (PPARalpha) signaling pathway (AID 651778; active = well fitted curve in the direction sought with a large enough effect; an effect the other way counts as inactive or inconclusive); details: PathHunter PPARalpha complementation, chemiluminescence, 6 h; max response: stronger effect = higher value
# Outline: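 Cells plated at 2,000/well and held overnight at 37 C, 5% CO2, then compound added by pin tool for 6 hr; after PathHunter detection reagent and 60 min at room temperature, chemiluminescence from enzyme complementation was read.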
# [15] = qHTS assay for small molecule agonists of the antioxidant response element (ARE) signaling pathway measured by Nrf2-dependant transcriptional activity (AID 720636; active = well fitted curve in the direction sought with a large enough effect in the repeat runs; an effect the other way counts as inactive or inconclusive)
# Outline: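 Quantitative HTS format in HepG2 cells stably expressing an ARE-luciferase reporter; 16 hr compound treatment at 37 C, luciferase signal detected with ONE-Glo.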
# [16] = qHTS assay for cell viability of HEK293 cells (AID 743288; active = well fitted curve in the direction sought with a large enough effect; an effect the other way counts as inactive or inconclusive; also: nearly all actives have a fitted effect of over 50% in size); details: ATP luminescence (CellTiter-Glo), 18 h; max response: stronger effect = lower value
# Outline: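 Readout is luciferase-coupled ATP content (CellTiter-Glo luminescence, 30 min room temperature) as a measure of metabolically competent cells. Parental HEK293 cells were plated 5 h or more before compound addition, then treated 18 h at 37 C.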
# [17] = qHTS assay for small molecule antagonists of peroxisome proliferator-activated receptor delta signaling (AID 588535; active = well fitted inhibition curve with a large enough effect in the signal ratio, with a control signal flat, not every such curve was filed as active; the % refers to the signal ratio;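 as to max response: cells co-treated with a PPAR-delta agonist as stimulator during compound exposure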); details: HEK293T PPARd-UAS-bla, beta-lactamase FRET ratio, 18 h; 460 nm channel
# Outline: (§2)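 Inhibition of PPAR-delta response element-driven beta-lactamase expression is measured in HEK293T cells exposed to a compound titration series for 18 hrs at 37 C. Half-maximal inhibition comes from Hill equation fitting.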
# [18] = target: Peroxisome proliferator-activated receptor delta (Homo sapiens) (UniProt Q03181); assay: as above
# Outline: as §2
# [19] = target: Peroxisome proliferator-activated receptor gamma (Homo sapiens) (UniProt P37231); assay: qHTS assay for small molecule agonists of peroxisome proliferator-activated receptor gamma signaling (AID 588536; active = well fitted curve in the direction sought with a large enough effect in the signal ratio, with a control signal flat, not every such curve was filed as active; the % refers to the signal ratio)
# Outline: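 Cells were plated and held 6–6.5 h at 37 C, then compounds were added as a titration series. After a further 16 h, CCF4 dye was loaded for 2 h at room temperature and emission at 460/530 nm recorded.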
# [20] = target: Peroxisome proliferator-activated receptor gamma (Homo sapiens) (UniProt P37231); assay: qHTS assay for small molecule antagonists of peroxisome proliferator-activated receptor gamma signaling (AID 588537; active = well fitted inhibition curve with a large enough effect in the signal ratio, with a control signal flat, not every such curve was filed as active; the % refers to the signal ratio;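 also: reporter cells co-stimulated with 50 nM rosiglitazone agonist during compound treatment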)
# Outline: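 Compounds are tested as concentration series for inhibition of rosiglitazone-driven (50 nM) reporter expression in GeneBLAzer PPAR-gamma-UAS-bla HEK293 cells. After 16 h at 37 C, CCF4 substrate is added for 2 h at room temperature and blue/green fluorescence is measured.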
# [21] = qHTS assay for small molecule agonists of the antioxidant response element (ARE) signaling pathway measured by Nrf2-dependant transcriptional activity - cell viability counter screen (AID 720653; active = well fitted curve in the direction sought with a large enough effect in the repeat runs; an effect the other way counts as inactive or inconclusive); details: ARE-bla HepG2 viability, CellTiter-Glo ATP luminescence, 16 h; max response: stronger effect = lower value
# Outline: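 ARE-bla HepG2 cells (2,000/well) rested 5 hrs at 37C/5% CO2, then exposed to compounds in DMSO for 16 hrs. Viability was read in the same wells as intracellular ATP by luminescence, 30 min at room temperature after reagent addition.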
# [22] = target: Nuclear receptor subfamily 1 group I member 2 (Rattus norvegicus) (UniProt Q9R1A7); assay: qHTS assay for small molecule activators of the rat pregnane X receptor (rPXR) signaling pathway (AID 651751; call rule not given here); details: rPXR reporter cells, luciferase (One-Glo), 24 h
# [23] = qHTS assay for small molecule activators of the human pregnane X receptor (PXR) signaling pathway (AID 720659; call rule not given here)
# Sequence of Peroxisome proliferator-activated receptor delta (Homo sapiens) (Q03181 whole entry, looked up): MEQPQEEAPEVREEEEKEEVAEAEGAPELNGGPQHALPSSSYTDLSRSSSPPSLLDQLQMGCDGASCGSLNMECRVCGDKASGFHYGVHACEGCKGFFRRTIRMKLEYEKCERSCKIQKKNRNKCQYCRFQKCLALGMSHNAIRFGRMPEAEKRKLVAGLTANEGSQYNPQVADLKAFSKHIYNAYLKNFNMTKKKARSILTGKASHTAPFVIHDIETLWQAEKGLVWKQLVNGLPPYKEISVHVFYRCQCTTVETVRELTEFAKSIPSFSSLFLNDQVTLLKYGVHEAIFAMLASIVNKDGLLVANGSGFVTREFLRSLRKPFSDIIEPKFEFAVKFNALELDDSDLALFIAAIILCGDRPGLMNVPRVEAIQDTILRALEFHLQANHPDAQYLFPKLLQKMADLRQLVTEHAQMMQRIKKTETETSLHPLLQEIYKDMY
# Sequence of Thyroid hormone receptor beta (Homo sapiens) (P10828 whole entry, looked up): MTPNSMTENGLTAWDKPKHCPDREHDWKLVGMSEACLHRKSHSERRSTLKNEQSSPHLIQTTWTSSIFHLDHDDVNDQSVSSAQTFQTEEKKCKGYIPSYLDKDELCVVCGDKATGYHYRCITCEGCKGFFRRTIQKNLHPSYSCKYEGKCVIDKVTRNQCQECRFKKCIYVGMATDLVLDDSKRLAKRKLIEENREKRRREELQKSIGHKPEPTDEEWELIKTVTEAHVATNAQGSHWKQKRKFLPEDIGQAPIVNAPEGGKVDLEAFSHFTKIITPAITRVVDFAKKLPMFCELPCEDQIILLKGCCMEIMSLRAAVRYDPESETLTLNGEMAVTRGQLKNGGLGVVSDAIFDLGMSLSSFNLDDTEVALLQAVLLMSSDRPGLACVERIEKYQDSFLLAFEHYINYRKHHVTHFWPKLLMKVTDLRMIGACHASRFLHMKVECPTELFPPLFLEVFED
# Sequence of Retinoic acid receptor RXR-alpha (Homo sapiens) (P19793 whole entry, looked up): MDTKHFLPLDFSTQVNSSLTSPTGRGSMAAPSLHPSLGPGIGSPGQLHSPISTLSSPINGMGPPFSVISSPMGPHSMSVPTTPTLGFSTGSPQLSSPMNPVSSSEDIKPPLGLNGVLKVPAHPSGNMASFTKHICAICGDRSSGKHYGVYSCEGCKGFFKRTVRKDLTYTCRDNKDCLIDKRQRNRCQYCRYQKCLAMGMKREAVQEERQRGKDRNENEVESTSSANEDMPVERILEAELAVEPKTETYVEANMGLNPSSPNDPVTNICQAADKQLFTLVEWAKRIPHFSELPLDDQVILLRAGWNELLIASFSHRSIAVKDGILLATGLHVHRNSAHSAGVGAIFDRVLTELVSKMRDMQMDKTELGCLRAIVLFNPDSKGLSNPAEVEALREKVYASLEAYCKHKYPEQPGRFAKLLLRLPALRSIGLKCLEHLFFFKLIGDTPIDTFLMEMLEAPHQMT
# Sequence of Vitamin D3 receptor (Homo sapiens) (P11473 whole entry, looked up): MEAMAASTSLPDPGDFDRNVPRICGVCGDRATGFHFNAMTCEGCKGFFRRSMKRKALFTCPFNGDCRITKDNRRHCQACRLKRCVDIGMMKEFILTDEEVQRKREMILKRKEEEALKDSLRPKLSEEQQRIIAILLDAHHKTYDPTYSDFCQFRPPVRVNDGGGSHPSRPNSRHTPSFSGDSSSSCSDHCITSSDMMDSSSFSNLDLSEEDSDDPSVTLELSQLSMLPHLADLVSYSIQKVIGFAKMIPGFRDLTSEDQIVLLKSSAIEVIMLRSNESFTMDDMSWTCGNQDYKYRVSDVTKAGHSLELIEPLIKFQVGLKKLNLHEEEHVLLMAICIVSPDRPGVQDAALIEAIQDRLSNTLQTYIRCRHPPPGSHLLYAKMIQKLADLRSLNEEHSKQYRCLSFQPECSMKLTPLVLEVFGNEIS
# Sequence of Peroxisome proliferator-activated receptor gamma (Homo sapiens) (P37231 whole entry, looked up): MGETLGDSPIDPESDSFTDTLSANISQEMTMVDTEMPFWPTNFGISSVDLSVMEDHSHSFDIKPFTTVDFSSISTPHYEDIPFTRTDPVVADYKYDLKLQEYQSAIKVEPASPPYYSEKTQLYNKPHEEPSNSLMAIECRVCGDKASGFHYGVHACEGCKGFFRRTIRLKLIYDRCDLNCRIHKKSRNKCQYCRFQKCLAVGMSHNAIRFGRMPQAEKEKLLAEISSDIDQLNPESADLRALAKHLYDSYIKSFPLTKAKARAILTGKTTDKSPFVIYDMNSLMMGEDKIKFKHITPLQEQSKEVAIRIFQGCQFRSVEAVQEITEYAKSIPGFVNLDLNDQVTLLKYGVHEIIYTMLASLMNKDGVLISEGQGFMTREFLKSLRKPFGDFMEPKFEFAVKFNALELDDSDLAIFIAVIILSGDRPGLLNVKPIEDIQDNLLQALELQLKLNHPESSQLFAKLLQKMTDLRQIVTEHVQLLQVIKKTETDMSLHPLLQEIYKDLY
# Sequence of Glucocorticoid receptor (Homo sapiens) (P04150 whole entry, looked up): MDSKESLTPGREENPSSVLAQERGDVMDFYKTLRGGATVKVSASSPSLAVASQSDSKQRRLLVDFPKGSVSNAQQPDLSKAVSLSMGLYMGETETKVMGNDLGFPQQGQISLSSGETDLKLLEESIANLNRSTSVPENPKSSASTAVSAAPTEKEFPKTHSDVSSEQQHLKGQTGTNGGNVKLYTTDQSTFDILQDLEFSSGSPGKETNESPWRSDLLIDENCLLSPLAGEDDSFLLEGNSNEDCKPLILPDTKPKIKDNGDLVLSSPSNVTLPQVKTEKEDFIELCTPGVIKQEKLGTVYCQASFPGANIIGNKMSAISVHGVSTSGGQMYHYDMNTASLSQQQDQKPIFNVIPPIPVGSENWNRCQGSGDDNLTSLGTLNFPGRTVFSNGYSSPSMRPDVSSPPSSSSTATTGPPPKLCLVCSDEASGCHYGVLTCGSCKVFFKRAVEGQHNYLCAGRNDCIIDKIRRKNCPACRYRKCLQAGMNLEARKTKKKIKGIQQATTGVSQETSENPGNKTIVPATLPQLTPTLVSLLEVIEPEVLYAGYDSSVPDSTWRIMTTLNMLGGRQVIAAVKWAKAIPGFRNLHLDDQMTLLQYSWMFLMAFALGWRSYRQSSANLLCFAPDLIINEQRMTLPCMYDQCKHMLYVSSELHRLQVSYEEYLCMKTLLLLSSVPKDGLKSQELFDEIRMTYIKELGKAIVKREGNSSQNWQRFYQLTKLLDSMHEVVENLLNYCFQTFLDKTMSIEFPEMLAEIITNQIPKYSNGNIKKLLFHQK
# Sequence of Nuclear receptor subfamily 1 group I member 2 (Rattus norvegicus) (Q9R1A7 whole entry, looked up): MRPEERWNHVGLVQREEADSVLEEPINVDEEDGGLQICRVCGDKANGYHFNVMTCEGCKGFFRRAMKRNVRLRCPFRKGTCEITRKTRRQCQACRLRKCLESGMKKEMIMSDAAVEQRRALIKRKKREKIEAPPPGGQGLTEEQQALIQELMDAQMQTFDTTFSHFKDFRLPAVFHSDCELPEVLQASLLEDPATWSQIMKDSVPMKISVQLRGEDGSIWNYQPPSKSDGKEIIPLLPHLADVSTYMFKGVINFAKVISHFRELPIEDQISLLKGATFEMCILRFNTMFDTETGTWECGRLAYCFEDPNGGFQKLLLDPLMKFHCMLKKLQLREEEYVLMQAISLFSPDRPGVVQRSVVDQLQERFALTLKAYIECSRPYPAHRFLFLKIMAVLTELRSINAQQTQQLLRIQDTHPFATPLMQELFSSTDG
# Sequence of Peroxisome proliferator-activated receptor alpha (Homo sapiens) (Q07869 whole entry, looked up): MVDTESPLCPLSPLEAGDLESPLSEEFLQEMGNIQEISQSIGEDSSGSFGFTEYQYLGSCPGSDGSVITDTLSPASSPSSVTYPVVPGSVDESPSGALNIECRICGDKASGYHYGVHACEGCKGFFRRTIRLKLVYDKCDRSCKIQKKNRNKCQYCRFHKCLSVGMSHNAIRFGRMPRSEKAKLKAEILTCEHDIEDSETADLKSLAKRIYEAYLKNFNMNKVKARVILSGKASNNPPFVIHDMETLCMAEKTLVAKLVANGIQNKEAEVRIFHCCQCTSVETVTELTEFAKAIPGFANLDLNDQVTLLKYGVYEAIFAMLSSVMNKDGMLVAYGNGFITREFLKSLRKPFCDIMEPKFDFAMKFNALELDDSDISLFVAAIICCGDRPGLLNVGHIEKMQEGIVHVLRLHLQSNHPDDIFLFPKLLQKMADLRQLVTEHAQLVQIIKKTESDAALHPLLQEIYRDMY
smiles,measurement,setting,value
C#CC(C)(C)NC(=O)c1cc(Cl)cc(Cl)c1,activation,[1],-9.44% (inactive)
same,outcome,[2],inactive
same,Potency,[3],inactive
same,outcome,[4],inactive
same,max response,[5],-7.53%
same,Potency,[6],inactive
same,Potency,[7],inactive
same,max response,[8],-11.2%
same,max response,[9],-9.81% (inactive)
same,activity change % (negative = inhibition),[10],3.53% (inactive)
same,activation,[11],-3.76% (inactive)
same,activation,[12],-1.42% (inactive)
same,activation,[13],-1.14% (inactive)
same,max response,[14],7.64% (inactive)
same,Potency,[15],inactive
same,max response,[16],5.07% (inactive)
CCc1cnc(C2=NC(C)(C(C)C)C(=O)N2)c(C(=O)O)c1 (stereo unspecified),activation,[1],-7.69% (inactive)
same,outcome,[2],inactive
same,max response,[17],6.03%
same,Potency,[18],inactive
same,Potency,[19],inactive
same,Potency,[20],inactive
same,Potency,[3],inactive
same,outcome,[4],inactive
same,max response,[5],-15.1%
same,Potency,[6],inactive
same,Potency,[7],inactive
same,activation,[13],-2.09% (inactive)
same,Potency,[15],inactive
same,max response,[21],16.5% (inactive)
same,max response,[16],4.64% (inactive)
same,max response,[22],-2.79% (inactive)
same,outcome,[23],inactive
O=[N+]([O-])c1ccc(F)cc1F,outcome,[2],inactive
Brc1cc(Oc2cc(Br)c(Br)c(Br)c2Br)c(Br)c(Br)c1Br,outcome,[2],inactive
C1CCCNCC1,outcome,[2],inactive
Cc1ccc(S(=O)(=O)Oc2ccc(N=Nc3ccc(-c4ccc(N=Nc5c(O)ccc6cc(S(=O)(=O)O)cc(S(=O)(=O)O)c56)c(C)c4)cc3C)cc2)cc1,outcome,[2],inactive
COCC(=O)O,outcome,[2],inactive
CCCCC(=O)N(C)C,outcome,[2],inactive
CCCCCCCCN,outcome,[2],inactive
CC(C)(O)C(=O)O,outcome,[2],inactive
O=CC(=O)c1ccccc1,outcome,[2],inactive
OC1CCCCC1,outcome,[2],inactive
O=Cc1c(Cl)cccc1Cl,outcome,[2],inactive
C=C(C)C(=O)OCCCCCCCCCCCC,outcome,[2],inactive
Cc1ccccc1C=O,outcome,[2],inactive
O=c1[nH]ncc2ccccc12,outcome,[2],inactive
CC(=O)c1nccs1,outcome,[2],inactive
CC(=O)c1cc(C)oc1C,outcome,[2],inactive
CCCCCCCCC(=O)O,outcome,[2],inactive
CCCCC(CC)CNCC(CC)CCCC (stereo unspecified),outcome,[2],inactive
CCOCCOCCOCC,outcome,[2],inactive
O=C1CCCCCCCCCCC1,outcome,[2],inactive
CCCCCNCCCCC,outcome,[2],inactive
CCc1ccccc1,outcome,[2],inactive
CN(C)c1cccc(O)c1,outcome,[2],inactive
Nc1cc([N+](=O)[O-])ccc1C(=O)O,outcome,[2],inactive
C=CC(C)(O)CCCC(C)CCCC(C)CCCC(C)C (stereo unspecified),outcome,[2],inactive
CCNc1ccccc1,outcome,[2],inactive
CCC(O)OCCCOC (stereo unspecified),outcome,[2],inactive
CCCCCCCC(=O)OC,outcome,[2],inactive
NC(=O)c1ccccc1[N+](=O)[O-],outcome,[2],inactive
CCCCCCCCCCCCN,outcome,[2],inactive
FC(F)(F)c1ccc(Cl)c(Cl)c1,outcome,[2],inactive
OCCOCCOCCOCCO,outcome,[2],inactive
Cc1cccc(C(=O)O)c1[N+](=O)[O-],outcome,[2],inactive
